We go through 36 sequences from the OligoGym collection.

Experiment in all cases: pooled miR-30 sensor sort-seq; sequence = guide strand
Common to all, as to details: shRNA

In assay [1] the target is STARD3NL.
Assay [2] has as its target STARD13.
In assay [3] the target is STAP2.
Assay [4] has as its target STARD3.
The target in assay [5] is STK11.
Assay [6] addresses STK24.
In assay [7] the target is STAT5B.
Also: reference of the scale not given here.

In the case of TAAATAAATCTTTATTAGCTGT, the sensor-assay potency score (higher = more potent) in assay [1] is -0.476.

As to TAGTCGGGAACTTTCATCCTCT, the sensor-assay potency score (higher = more potent) in assay [2] stood at 0.0488. Take TACCTTGAACTTGATCTCCTGA: in assay [3], the sensor-assay potency score (higher = more potent) was determined as 0.355. As to TTCAGGATAAACGTCTTGCCGT, in assay [4], the sensor-assay potency score (higher = more potent) was -0.566.

In assay [1], TTCAACTTTACTGTCGACAGGG returned a sensor-assay potency score (higher = more potent) of 0.68.

For the sequence TTGATTAGGAATACAGCACAAG, the sensor-assay potency score (higher = more potent) in assay [1] is -0.839. TATTTCTTCTGTATGACTCGTG showed a sensor-assay potency score (higher = more potent) in assay [2] of 0.941. With TTGTAGTCTGATCAAATCGCAA, the sensor-assay potency score (higher = more potent) in assay [2] was -1.15.

In the case of TTTAACTCTATTATCCACAGTA, the sensor-assay potency score (higher = more potent) in assay [1] stood at 0.804. TTTGCTAGTAAAAAGGCACTGG registered a sensor-assay potency score (higher = more potent) in assay [1] of 0.563. TTGTCATAGATACTGACTCGGC: the sensor-assay potency score (higher = more potent) in assay [2] was -0.87. Take TTGCTGAATACTTTGAGGCAGG: the sensor-assay potency score (higher = more potent) in assay [2] is -0.948. Regarding TTAAGAATCCAGACAAAGGTGC, in assay [4], the sensor-assay potency score (higher = more potent) was -0.169. In assay [3], TCTCATAGTAGTGTGAAGGCAG gave a sensor-assay potency score (higher = more potent) of 0.0304.

Consider TTGAATTTTAGTCACTAGCTGA, for which, in assay [2], the sensor-assay potency score (higher = more potent) is -0.1. In the case of TACTTCAATATATTAAGTCTTT, the sensor-assay potency score (higher = more potent) in assay [1] was -0.927. In assay [5], TACATTTTCTGCTTCTCTTCGT had a sensor-assay potency score (higher = more potent) of 0.646. In assay [6], TACATATGGACTGTCACACTGA gave a sensor-assay potency score (higher = more potent) of 0.632. Regarding TTAACACTTCCATCACACCGTC, the sensor-assay potency score (higher = more potent) in assay [7] is -0.414. Turning to TTGGCTTCTCGGACCAACCTCT, the sensor-assay potency score (higher = more potent) in assay [7] was -0.339. Same read-out and setting: the same measure for TTCTGAGTCACTGAATCTCAGG: -1.25; for TAACTCATTCTCTGTGTCCTGC: 0.72. With TTCCACAGCACCATCCTCTCGG, in assay [4], the sensor-assay potency score (higher = more potent) is 0.506. On to TAACACTTCCATCACACCGTCA, for which the sensor-assay potency score (higher = more potent) in assay [7] is -0.288. For the sequence TTCTTCTTGAGGATCTTGACGG, the sensor-assay potency score (higher = more potent) in assay [5] was -0.484.

With TTAGCAGTAGCAGACTCGCAGG, the sensor-assay potency score (higher = more potent) in assay [7] was -0.797. For the sequence TTCCACTCGCTGCAGGATCTGG, the sensor-assay potency score (higher = more potent) in assay [4] was -1.17. For TTCGTTGTATAACACATCCACC, the sensor-assay potency score (higher = more potent) in assay [5] was -1.02. For TTTCTCTTAATATAGTAGCGAT, the sensor-assay potency score (higher = more potent) in assay [6] was -0.861. Turning to TTCTCAATGATGAACGTGCTGG, in assay [7], the sensor-assay potency score (higher = more potent) was -0.64. On to TGTGTTGGTATTCAGTTCGATG, for which the sensor-assay potency score (higher = more potent) in assay [4] is -1.58. Regarding TCGCAACTTCTTCTTCTTGAGG, the sensor-assay potency score (higher = more potent) in assay [5] was -1.45. For TATACTTCATCTTTTGGCCGAT, the sensor-assay potency score (higher = more potent) in assay [7] is -0.0426. For TCTTCTTGAGGATCTTGACGGC, the sensor-assay potency score (higher = more potent) in assay [5] was -0.46. TTTCCTTCCAACGTCGGTGGGT registered a sensor-assay potency score (higher = more potent) in assay [6] of 0.554. In the case of TAACACATCCACCAGCTGGATG, the sensor-assay potency score (higher = more potent) in assay [5] was -1.1.
